Molecules are shown by their SMILES. Activity calls are given as the source filed them.

System in the first assay: not listed separately
The assay can be described thus: S. cerevisiae growth modulation with rapamycin, primary screen, strain BY4716, OD600, 96 h (AID 1091). Note: test concentration not given here. The note with it: higher = more signal, called active from +8 up or from −8 down.
Take `C=CCN1C(=O)[C@@]2(O[C@@H](CCO)[C@H]([Si](C)(C)c3ccc(OC)cc3)[C@H]2C)c2cc(NC(=O)c3ccc(OC)cc3)ccc21`: the z-score was 1.02 (inactive). Still for that read-out and setting: for `C[C@]1(C(=O)NC2CC2)c2ccccc2C(=O)N(Cc2cc(C(F)(F)F)cc(C(F)(F)F)c2)[C@H]1c1ccc(CO)cc1` the value was -0.0211 (inactive); for `CC(C)OC(=O)C=C1C[C@@H](c2ccccc2C(F)(F)F)O[C@@H](c2ccccc2C(F)(F)F)O1`, 1.38 (inactive); for `CC(C)(C)OC(=O)CC[C@]1(C(=O)O)N=C(c2ccc(OCCCO)cc2)O[C@H]1c1ccccc1N=[N+]=[N-]`, -0.668 (inactive). For `O=C1OCC=C[C@H]2OC34C=CCN(c5ccc6ccccc6c5)C(=O)[C@H]3N(CCCCCCO)C(=O)[C@@H]4[C@@H]12` (stereo not given in full), the z-score is -0.806 (inactive). With `COc1cc2c(cc1OC)CN(C(=O)[C@H]1[C@@H]3C(=O)O[C@@H](c4ccccc4)[C@@H](c4ccccc4)N3[C@@H](c3ccc(O)cc3)[C@]13C(=O)Nc1ccc(C#CCNC(N)=O)cc13)CC2`, the z-score was 0.518 (inactive).

Consider `C=CCC(OC(C)=O)[C@@H]1[C@@H](N(Cc2cccc3ccccc23)C(=O)c2ccc(-c3ccccc3)cc2)c2cc(OCCCO)ccc2N1C(=O)Cc1ccc(OC)cc1` (stereo not given in full), for which the z-score was -1.03 (inactive). `COC(=O)c1c(CC[C@@H](CO)NC(=O)N2CCC[C@H]2Cn2cc(-c3ccccn3)nn2)oc(C(C)=O)c1C(=O)OC`: the z-score was -1.46 (inactive). Same read-out and setting: for `C=CCNC(=O)[C@@H]1[C@H]2C(=O)O[C@H](c3ccccc3)[C@H](c3ccccc3)N2[C@H](c2ccc(OCCO)cc2)[C@@]12C(=O)Nc1ccc(C#Cc3ccc(OC)cc3)cc12` the value was 4.49 (inactive). For the compound `CN1C(=O)C2C=CC(C(O)c3cc(C(F)(F)F)cc(C(F)(F)F)c3)N(N3CCCCC3)C2C1=O` (stereo not given), the z-score is 1.63 (inactive).

`COCCOC(=O)N1C(=O)[C@@]2(c3cc(C#CCCO)ccc31)[C@H](C(=O)N1CCN(c3ncccn3)CC1)[C@H]1C(=O)O[C@H](c3ccccc3)[C@H](c3ccccc3)N1[C@@H]2c1ccccc1OCCO`: the z-score is 3.34 (inactive).

The target in a further assay is Torsin-1A-interacting protein 2 (Homo sapiens) (UniProt Q8NFQ8). The assay can be described thus: LULL1 binders on small-molecule microarray, primary screen, cell lysate, human LULL1 lysate, 635/667 nm fluorescence (AID 1092).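 Note: probe is lysate of COS7 cells overexpressing human LULL1; score merges per-feature 667 nm fluorescence with signal-to-noise.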 The note with it: hLULL1 lysate binding, 635 nm fluorescence, higher = more signal.
Sequence of Torsin-1A-interacting protein 2 (Homo sapiens) (Q8NFQ8 whole entry, looked up): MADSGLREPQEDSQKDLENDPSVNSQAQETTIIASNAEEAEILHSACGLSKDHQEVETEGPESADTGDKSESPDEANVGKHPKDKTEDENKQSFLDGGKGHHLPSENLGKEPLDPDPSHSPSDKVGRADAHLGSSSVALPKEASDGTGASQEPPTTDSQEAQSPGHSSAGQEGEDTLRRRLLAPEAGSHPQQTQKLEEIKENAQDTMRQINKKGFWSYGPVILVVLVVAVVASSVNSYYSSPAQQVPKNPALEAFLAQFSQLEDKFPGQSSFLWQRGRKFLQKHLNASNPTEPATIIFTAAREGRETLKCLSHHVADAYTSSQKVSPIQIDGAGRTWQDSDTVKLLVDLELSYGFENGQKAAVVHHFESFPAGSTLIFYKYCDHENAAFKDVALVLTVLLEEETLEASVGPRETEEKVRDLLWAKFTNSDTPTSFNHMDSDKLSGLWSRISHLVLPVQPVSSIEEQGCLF
In the case of `C=CCOC(=O)[C@H]1[C@@H]2C(=O)O[C@@H](c3ccccc3)[C@@H](c3ccccc3)N2[C@@H](c2ccc(OCCOC(=O)[C@H]3C[C@H]4C(=O)N5CCC[C@H]5C(=O)N4[C@H]3c3ccc(O)cc3)cc2)[C@]12C(=O)Nc1ccccc12`, the composite z-score was 3.03.

In turn, `COCCCN1C(=O)[C@@]2(c3ccc([N+](=O)[O-])cc3)CC(=O)N(C3CCCCC3)[C@@H]2c2ccc(CO)cc21` gave a composite z-score of -0.701. Consider `CN(C)CCCCCCNC(=O)[C@@H]1C[C@@H]2C(=O)N[C@@H](CCCCN)C(=O)N2[C@@H]1c1cccc(OCCO)c1`, for which the composite z-score came out at 4.63. Regarding `CC(C)c1ccc(NN2C(C(O)C(c3ccccc3)c3ccccc3)C=CC3C(=O)N(c4ccccc4)C(=O)C32)cc1` (stereo not given), the composite z-score is 2.63.

For `C=C(CCCC)C(=O)CC[C@@H](OC(=O)c1cccnc1)c1ccc(CO)o1`, the composite z-score is 1.45. Turning to `O=C(NCc1ccccc1)[C@@]1(Cc2ccccc2)N=C(c2ccc(OCCCO)cc2)O[C@H]1c1ccccc1`, the composite z-score came out at 3.39.

Regarding `COCCOC(=O)N1C(=O)[C@@]2(c3cc(C#Cc4ccc(OC)cc4)ccc31)[C@H](c1ccccc1OCCO)N1[C@H](c3ccccc3)[C@H](c3ccccc3)OC(=O)[C@H]1[C@@H]2C(=O)N1CCN(c2ncccn2)CC1`, the composite z-score was 2.22. As to `O=C1NC(=O)C2C1C=CC(C(O)Cc1ccccc1)N2Nc1ccc(Cl)cc1Cl` (stereo not given), the composite z-score is 3.21. Turning to `CCCCN1CC=CC23O[C@@H]4/C=C\CCC(C)OC(=O)C4[C@H]2C(=O)N(CCCCCO)[C@@H]3C1=O` (stereo not given in full), the composite z-score was determined as 1.72. `O=C1[C@H]2C=C(Br)[C@H](C[C@@H]2c2ccccc2)[C@@]12CO2`: the composite z-score came out at 0.328. `CN1C(=O)C2C=CC(C(O)c3cccs3)N(Nc3ccccc3)C2C1=O` (stereo not given): the composite z-score is 3.24. With `COCCOC(=O)N1C(=O)[C@@]2(c3cc(C#CCCO)ccc31)[C@H](C(=O)Nc1nc3ccccc3s1)[C@H]1C(=O)O[C@H](c3ccccc3)[C@H](c3ccccc3)N1[C@@H]2c1ccc(OCCO)cc1`, the composite z-score stood at 1.89. Regarding `CC(C)(C)OC(=O)CC[C@@]12N=C(c3ccc(OCCCO)cc3)O[C@@H]1c1ccccc1N(CCS(=O)(=O)c1ccccc1)C2=O`, the composite z-score was 2.48. `COC(=O)[C@@]1(Cc2ccccc2)[C@H]2c3cc(C(=O)N4CCCC4)n(Cc4nc5ccccc5[nH]4)c3C[C@H]2CN1C(=O)c1ccccc1` had a composite z-score of 3.82.
